Laboratory results from the supplement of paper PMC6555819.

system: VDR:RXRa (NR concentration 270 nM, RXRa partner concentration 90 nM); assay: PBM binding z-score (relative to random genomic background probes); higher = stronger binding; sequences stand for … in GC…GCGATTGACAGCGTAGAATGAAGG
Method: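 Protein-binding microarray (Agilent 4x180K custom design, double-stranded 60-nt probes: 5' GC cap, 34-nt variable region, 24-nt constant primer region; full probe sequence given). Purified or IVT nuclear receptor:RXRα heterodimers (3:1 NR:RXRα, mostly 270:90 nM) or homodimers were incubated for 1 h in PBS with 2% milk and no ligand, then detected with Alexa488 antibodies. Fluorescence from o1-orientation probes (~5 replicates averaged) was converted to z-scores against 500 random hg19 background probes. Variable regions are seed direct-repeat (DR0–DR5) sites, all their single-nucleotide variants and half-site ablations.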

Sequence	PBM binding z-score
TAGCCTAGGCCATGCGGGCCAGTATAGTGTCGGC	-1.04
ACTATTAGTTGAATTAGGGCAACCGATACGACGC	0.274
TCGAGTAGGTTAGTCGGGGAATTCAGCCAACATA	-0.318
TAGCCTAGGTCATTCAGGGCCCAGTATAGAAAGC	2.8
CGAACTAGGTCATTGACAGGACAGTGATTAGTAA	2.47
AGTCAAAGTTCACTAGGTAACGGAAGATTCAGCT	3.97
GCTGCTAGGTCAGGTTGCTCAGCTAACGGGTACG	0.0611
CCTCGGAGGACAGAAGGTCAGAGATGTCCGCTTT	1.28
CCTACTGGGCCACGAAAGGACATTGATTCAGTGA	-0.289
CCTACTGGGCCACGAAAGGTCAGTGATTCAGTGA	1.72
CTTACTGGGCCATCAGGTCATTGATATCAACGTT	1.91
TCATATAGGTAAAACAGGTGAAAGTCGGCATCTA	1.17
TAGCCTAGGGCATTGGGCCAGTATAGTACGCATC	-0.414
ACTATCAGGCCAAGTTTGGGTCACTCAAACAAAG	1.01
TCATATAGATAAACAGGTGAAAGTCCGTAAGTTA	1.18
AGAATGAGGATACCAAAGATCAGGGAAACGCTTG	-0.361
ACTAGCAGGCCAAGGGACACTCAAGATTAGTCCG	-0.487
TCTAGCAGGCCAGAGGGTCACTGAAGAGGTACGG	1.52
TGAATGAGGTTATAAGATCAGGGTACGTTGCAAA	1.79
TCTTGTAGATCAGCAGGTCAAGAAAGCTGGCCAA	1.17

Sequence	PBM binding z-score
ATCTCTAGGTAAACTTCAGTGAAAGATCGATAGA	0.36
TATTGTAGATCAAGCAGGTTAAGAAAGCCTGAGT	0.301
AGTCAAATTTCAGGACGAGGTAACGTAAAGCACG	-0.0744
GATACAGCGTCAGCTAGAGGCCAGAGTATGGAAA	-0.922
ACTCGCAGGCCAAGTTTGGGTCACTCAAACAAAG	0.787
GCGACTGGGGCACAGCAGGTTACCATAAGGTTGG	-0.208
CAAACTTGGTCAAAGGTCAAAGTCGAGCCAACCA	5.59
GCTGGTAGGTCAACTGATGGTCAGCTAAAGCTCG	2.01
CCTCGGAGGACAGAAGGTCAGAGTTGTCCGCTTT	1.12
CTTACTGGGCCAAAAAGGTCATTGATGCCGATAA	4.92
CCTGCTAGGTCATGGTCAGCTAATCTACAGTATG	1.7
GCTTGTAGATCAAGGTTAAGAATGACTAAGCTAA	0.0818
CGAACTAGGTCACCGGAAGGTCAAAGTCCGCATG	5.8
TATACAGGGTCAGAGGCCAGAGTACGAATGTCGA	3.24
CGTCCAAGGTCAAAGGTCAGTGATGAGATGACGG	6.62
CGTCCAAGGTAATAGGAGGTCAGTGAAGACAGAT	2.56
CGTCCAAGGTCAGCAGGTCAGTGCAAGCGACGTG	3.93
GCTGCTAGGTCAGGTTGGTCAGTTAACGGGTACG	1.02
ATCTCTAGGTAAACGTTCAGTGAATCCCGAGGAT	-0.107
ATCTCTAGGTAAAGTTCAGTAAAAGATCGATAGA	1.65
